Experimental findings from PubChem BioAssay (NCI) are described below.

Holding throughout (experiment): NCI-60 one-dose screen, 48 h (100 = growth as untreated, 0 = no growth, -100 = all killed)
Holding throughout (conditions): 10 µM unless noted

In test [1] the test system is SR leukemia.
Test [2] deals with RPMI-8226 leukemia.
The test system of test [3] is OVCAR-8 ovarian.
The subject of test [4] is OVCAR-5 ovarian.
In test [5] the test system is OVCAR-4 ovarian.
The test system of test [6] is SK-OV-3 ovarian.
Test [7] relates to IGROV1 ovarian.
The test system of test [8] is OVCAR-3 ovarian.
Test [9] relates to HS 578T breast.
Test [10] concerns NCI/ADR-RES ovarian.
Test [11] relates to T-47D breast.
Test [12] concerns BT-549 breast.
The test system of test [13] is MDA-MB-435 melanoma.
The test system of test [14] is SW-620 colon.
Test [15] has as its system HCT-116 colon.
Test [16] relates to HCC-2998 colon.
Test [17] relates to KM12 colon.
Test [18] has as its system MCF7 breast.

The panel holds about 83,000 compounds, 20% with a hit somewhere; the sample as a whole holds those more often.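 Testing used 96-well plates and a 48-hour single-concentration exposure. Example: -40 means 40% of the starting cells died.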 Values without a mark were called inactive. Calls of active or inactive are those of the source. The calls were made as follows: active = growth percent below 10; inactive = the rest.

Consider `O=C1Nc2ccccc2/C1=C/C(=N/c1nnc(-c2ccccc2)s1)c1ccccc1`, for which the growth was -23% (active) in test [1]; -17.5% (active) in test [2]; 36.8% in test [3]; 78.9% in test [4]; 59.2% in test [5]; 87.3% in test [6]. Further, the growth in [7] is 19.7%; in [8] it was -20.2% (active); in test [9], 106%; in test [10] it was 46.2%; in [11] it was 73.7%; in [12] it was 66.4%. Besides, the growth is 51.6% in [13]; -5.52% (active) in [14]; -51.9% (active) in test [15]; 104% in [16]; 87.7% in test [17].
Take `CCCCNP1(NCCCC)=NP(NCCCC)(NCCCC)=NP(NCCCC)(NCCCC)=NP(NCCCC)(NCCCC)=N1`: the growth is -51.8% (active) in test [1]; -41.7% (active) in [2]; 16.7% in [3]; 16.7% in test [4]; 16.9% in test [5]; 7.65% (active) in [6]. For the same compound, the growth was 30.7% in test [7]; -48.7% (active) in test [8]; -7.98% (active) in [9]; 97.2% in test [10]; -5.86% (active) in [11]; 45.4% in test [12]. Also, the growth in test [13] is 6.7% (active); in test [14] it was 6.12% (active); in test [18], -7.14% (active); in [15], 0.711% (active); in [17], -24.7% (active).
For `COc1ccc(-c2cc(=O)[nH]c3c(OC)c4ccccc4c(OC)c23)cc1`, the growth in test [1] is -14% (active); in test [2] it was 4.21% (active); in test [3], 33.3%; in test [4], 36.3%; in test [5] it was 30.8%; in test [6] it was 2.24% (active). The growth in test [7] is 32.8%; in test [8], -43.2% (active); in test [9] it was -6.69% (active); in test [10], 3.17% (active); in [11], 31.6%; in test [12], 26%. The growth in test [13] was -28.9% (active); in test [14] it was 19.6%; in [18], 13.4%; in [15], 12.1%; in test [17] it was 2.11% (active).
Turning to `NC(=S)N/N=C/c1ccc(OCc2ccccc2)cc1`, the growth is 62.8% in test [1]; 1.94% (active) in [2]; 78.2% in test [3]; 89.7% in test [4]; 44.8% in [5]; 80% in [6]. For the same compound, the growth was 52.8% in test [7]; 62.1% in test [8]; 81.2% in test [9]; 83.7% in test [10]; 20.8% in [11]; 58.4% in test [12]. Moreover, the growth in test [13] is 74%; in [14], 66.2%; in test [18] it was 52.1%; in [15] it was 52.5%; in test [17], 84.6%.
In the case of `Cn1c2c(Cl)c(Cl)ccc2c2ccn3c(=O)c4ccccc4nc3c21`, the growth is 75.9% in [1]; 98.8% in [2]; 95.5% in [3]; 96.8% in test [4]; 92.1% in test [5]; 88.9% in [6]. The growth in test [7] is 54.4%; in test [8] it was 113%; in [9], 103%; in test [10], 99.4%; in test [11], 85%; in test [12], 86.4%. Moreover, the growth in test [13] was 98.3%; in test [14], 99.1%; in test [15], 90%; in [16], 100%; in test [17] it was 103%.
Turning to `CN1CCN(Cc2ccc(NC(=O)c3[nH]ncc3Nc3ccnc4ccsc34)cc2)CC1`, the growth in test [1] was -12.5% (active); in test [2], 19.2%; in [3], 21.5%; in [4] it was 18.1%; in test [5] it was 12.5%; in test [6], 34.7%. Further, the growth in test [7] was 24.2%; in test [8], 22.6%; in test [9], 54.6%; in test [10], 93.5%; in test [11], 65.8%; in test [12] it was 63.1%. The growth is 61.7% in test [13]; 20.6% in test [14]; 10.1% in [15]; 33% in test [16]; 12.3% in test [17].
In the case of `O=C1C=CC(=O)N1c1ccc(Cc2ccc(N3C(=O)C=CC3=O)cc2)cc1`, the growth in test [1] was 92.6%; in test [2], 81.6%; in test [3], 103%; in [4], 86.4%; in [5] it was 201%; in test [6], 101%. Besides, the growth is 89.7% in [7]; 125% in [8]; 94.7% in [9]; 99.4% in test [10]; 89.8% in test [11]; 95.8% in test [12]. Also, the growth in test [13] was 104%; in test [14], 110%; in [18], 89.5%; in test [15], 89%; in test [17] it was 100%.
On to `O=C1Nc2c(ccc(Cl)c2Cl)/C1=C/c1cc(Br)c(O)c(Br)c1`, for which the growth was 39.3% in test [1]; 14.8% in test [2]; 51.4% in [3]; 87.1% in [4]; 64.9% in [5]; 63% in test [6]. Besides, the growth in [7] is 47%; in test [8], 27.3%; in test [9] it was 43.5%; in test [10], 32.4%; in test [11], 54.8%; in [12], 29.2%. Moreover, the growth in [13] is -29.4% (active); in test [14] it was 36.1%; in test [15], 58.4%; in test [16], 68.7%; in test [17], 32.5%.
As for `COc1ccc2c(c1)C(=O)/C(=C/c1cccc(OCC(=O)Nc3nc4c(s3)CCCC4)c1)O2`, the growth in test [1] is -17.2% (active); in test [2], -6.7% (active); in test [3], 10.4%; in [4], -13.6% (active); in [5] it was 8.81% (active); in [6], 119%. For the same compound, the growth in [7] was -47.4% (active); in test [8] it was -68.6% (active); in [9] it was -16.2% (active); in test [10], 10.4%; in test [11] it was 47.1%; in test [12], -65.4% (active). Besides, the growth in [13] was 27.3%; in test [14], -61.6% (active); in test [15], -25.7% (active); in [16], -66.7% (active); in test [17], -68.3% (active).
